Laboratory results taken from PubChem BioAssay AID1345083 (National Center for Advancing Translational Sciences (NCATS), 2018).
The campaign covered roughly 94,000 compounds. About 6,200 (6.6%) were called active. Entries that show only a call come without a potency. Another 31% or so got no clear call; they are omitted. The call rests on the fitted dose curve; in most records, active means well fitted inhibition curve with a large enough effect; inconclusive means small, poorly fitted or top-dose-only effect; inactive means flat fitted curve, though single readings scatter. Only a selection was taken, and actives are over-represented in it overall.

assay: Cytotoxic Profiling in HEK 293 Cell Line of Diverse Libraries Using Quantitative High-Throughput Screening; conditions: HEK 293 viability, ATP luminescence (CellTiter-Glo), 48-72 h; series mostly up to 115 µM; further: nearly all actives have a fitted effect of over 60% in size
From the text: Cell-based phenotypic screening is a commonly used approach to discover biological pathways, novel drug targets, chemical probes and high-quality hit-to-lead molecules. Many hits identified from high-throughput screening campaign are ruled out through a series of follow-up potency, selectivity/specificity, and cytotoxicity assays. Prioritization of molecules with little or no cytotoxicity for a more in-depth downstream evaluation influence the future direction of projects, so cytotoxicity profiling of the screening libraries at early stage is essential for increasing the likelihood of candidate success. In this study, we analyzed results from a cell-based cytotoxicity screening campaign, comprising nearly 10,000 compounds in NCATS annotated libraries, and over 100,000 compounds in a diversity library, evaluated in four normal cell lines (HEK 293, NIH 3T3, CRL-7250 and HaCat) and a cancer cell line (KB 3-1, a HeLa subline) with overall screening outcomes, hit rates, pan-activity and selectivity. For the annotated library, we also examined the primary targets and mechanistic pathways regularly associated with cell death. To our knowledge, this is the first study to use high-throughput screening to profile large libraries for cytotoxicity assessment in both normal and cancer cell lines. In summary, the results generated here constitutes a valuable resource for the scientific community and provides insight on identifying cytotoxic compounds with particular mechanisms of action, and prioritizing compounds with suitable cytotoxicity profile for further evaluation.
HEK 293 cells were seeded into white 1536-well plates using a Multidrop Combi peristaltic dispenser (ThermoFisher, Waltham, MA) at a density of 250 cells/well in 5 uL of medium respectively. A pintool (Kalypsys) was used to transfer 23 nL of compound solution to the 1536-well assay plates. After 48 or 72 hr incubation at 37 degree Celsius, 5% CO2 and 95% humidity, 2.5 uL of CellTiter-Glo (Promega) was dispensed into each well using a dispenser (Aspect Automation, St. Paul, MN) with solenoid valves (Lee Valves, Westbrook CT). Plates were left at room temperature for 10 min before imaging the ATP-coupled luminescence using a ViewLux microplate imager (PerkinElmer, Waltham, MA).
Potency means the concentration at half of the fitted maximal effect.

Structure (SMILES) | Potency
COc1cccc(CN2CC[C@@](C)(O)[C@H](N3CCCC3)C2)c1 | inactive
COCCCNC(=O)N1CCC(Cc2noc(-c3ccncc3)n2)C1 (stereo not drawn) | inactive
Cc1cnc(C(=O)NC2C[C@H]3CC[C@@H](C2)N3C(=O)c2cc(C)n(C)n2)cn1 (stereo partly drawn) | inactive
CC(=O)N1CCC2(CC1)CN(C(=O)Cc1cccc(Cl)c1)CCO2 | inactive
O=C(NC1CCCC1)NC1CC(c2nnc(CO)n2C2CC2)C1 (stereo not drawn) | inactive
O=C1NCCCCCCN(C(=O)Cc2cccnc2)[C@@H]2C[C@@H](c3nc(-c4cnccn4)no3)C[C@H]12 | inactive
CNC(=O)N1CCC(C2CCN(C(=O)C3CC=CC3)C2)CC1 (stereo not drawn) | inactive
c1ccc(CO[C@@H]2CO[C@H]3[C@@H]2OC[C@@H]3n2nnnc2SCc2ccco2)cc1 | 89.1 µM (active)
CC(C)(C)c1cc(CC2(NCc3ccc(C#N)cc3)COC2)no1 | inactive
COc1ccc(CNC(=O)Cn2cccc2-c2nc(-c3ccc(F)cc3)no2)cc1 | inactive
O=C(NCc1ccc(F)cc1)c1ccc2nnc(Cc3ccco3)n2c1 | inactive
O=C(c1ccc2c(c1)OCO2)N1CCN(c2ccc(Cl)nn2)C(=O)C1 | inactive
CC1=C[C@@H](CNC(=O)CC2(CC(=O)O)CCCC2)[C@H](C(C)C)C[C@H]1Cc1nc2c(C)cccc2[nH]1 | inactive
COc1ccc(C(=O)N2CCOC3(CCN(C(=O)CN)CC3)C2)cc1 | inactive
Cc1ncsc1CCC(=O)N[C@@H]1COCC[C@@H]1Oc1cccc(F)c1 | inactive
COCCc1noc(Cc2c(C)nn(-c3ccccc3)c2C)n1 | inactive
CCc1nc(-c2c3n(c(=O)n(CC(=O)Nc4cccc(Cl)c4C)c2=O)CCCC3)no1 | inactive
Cn1nc(-c2nncn2CC2CC2)c2c1CCN(C(=O)CC1CCCC1)C2 | inactive
COCc1nncn1C1CCN(C(=O)c2ccccc2OC(F)(F)F)CC1 | inactive
CCOc1ccc2c(n1)CCN(C(=O)C(C)C)C2 | inactive
CN(C)[C@@H]1CO[C@H](CNS(=O)(=O)c2ccccc2)[C@H]1O | inactive
COc1cccc(C(=O)N2CCc3nc(C(C)C)nc(-c4ccc(Cl)cc4)c3C2)c1 | 89.1 µM (active)
COc1ccc(-n2nc(C3CCN(Cc4ccccn4)CC3)[nH]c2=O)cc1 | 12.6 µM (active)
CCC(C)N1CCN(C(=O)CCc2ccc3c(c2)CN(C(=O)NC(C)C)CCO3)CC1 (stereo not drawn) | inactive
Cc1noc([C@@H]2CC(F)(F)CN2C(=O)c2cc(C)on2)n1 | inactive

Structure (SMILES) | Potency
COc1cccc([S+](=O)([O-])N2CCC(C(=O)N3CCC(N4CCOCC4=O)CC3)CC2)c1 | inactive
Clc1ccc(-c2nnc3n2CCN(Cc2cccnc2)C3)cc1 | inactive
Cc1cc2cccc(-c3nc(C4CCOC4)nn3CC(=O)O)c2o1 (stereo not drawn) | inactive
CN(c1ccccc1)c1cc(=O)c2ccnc(Nc3cccc([S+](C)(=O)[O-])c3)c2o1 | 100 µM (active)
O=C(N[C@@H]1C[C@H](Cn2cc(-c3cccnc3)nn2)[C@@H](O)[C@H]1O)c1ccccc1 | inactive
CN1CC(C(=O)NCc2ccccc2)NC1=O (stereo not drawn) | inactive
COc1ccc(N2CC(COc3ccccc3)Oc3ncccc3[S+]2(=O)[O-])cc1 (stereo not drawn) | inactive
c1ccc2sc(C3CCCN(Cc4cc5n(n4)CCNC5)C3)nc2c1 (stereo not drawn) | inactive
O=C1Nc2ccc(-c3ccccc3)cc2C(=O)N2C[C@H](O)C[C@@H]12 | inactive
COCCC(=O)NCC1Cn2cccc2C(=O)N1Cc1ccccc1 (stereo not drawn) | inactive
CCc1cccc(NC(=O)C2(C)CCCCC(=O)N2)c1 (stereo not drawn) | inactive
O=C(c1ccc(N2CC3CC(C2)[C@H]2CCCC(=O)N2C3)nc1)N1CCCCC1 (stereo partly drawn) | inactive
O=C(C1C2C(=O)N(C3CCCCCC3)C[C@@]23C=C[C@@H]1O3)N1CCS(=O)(=O)CC1 (stereo partly drawn) | inactive
COc1ccc(-c2cc(N3CCC(NC(=O)c4ccc(N(C)C)cc4)C3)n[nH]2)cc1 (stereo not drawn) | 70.8 µM (active)
Fc1ccc(CN2CC(Oc3ccc(F)cc3F)C2)cc1 | inactive
O=C(Cc1cccn1-c1ccccc1)N1CCOCC1 | inactive
CN(C)[C@@H]1[C@@H](NC(=O)CCn2cnc3ccccc3c2=O)[C@H]2CCO[C@H]21 | inactive
O=C(Nc1ccc(Oc2ccccc2)cc1)O[C@@H]1CO[C@H]2[C@@H]1OC[C@@H]2NS(=O)(=O)c1cccs1 | 39.8 µM (active)
COc1ccc(F)cc1-c1ccc(CN2CCCCC2C(=O)NCc2ccccn2)cc1 (stereo not drawn) | 25.1 µM (active)
COc1ccc(OC)c(NC(=O)C2CCN(c3cc(C(F)(F)F)ncn3)CC2)c1 | inactive
CC1CCN(C(=O)c2ccccc2OCC2CCCN(Cc3cncs3)C2)CC1 (stereo not drawn) | inactive
COCCN1CCOC[C@H]2CCN(C(=O)c3sc(C)nc3C)C[C@H]21 | inactive
COc1cccc(-c2ccnc3nc(Cc4cc(F)cc(F)c4)nn23)c1 | 39.8 µM (active)
O=C(NCCOc1ccccc1)c1nc2c(o1)CCN(CC1CCCCC1)CC2 | 100 µM (active)
CC(C)(C)c1nc(C(=O)N2CCOCC2)n2ccccc12 | inactive

Structure (SMILES) | Potency
Cn1ncc2c(C(=O)NC3CCCCC3)cc(-c3cccnc3)nc21 | inactive
O=C(O)CCC(=O)N1Cc2[nH]cnc2C[C@H]1c1nc(-c2ccc3ccccc3c2)no1 | inactive
COc1ccc2c(c1)CCc1c-2n[nH]c1C(=O)N1CCC(c2noc(COc3ccc(C)cc3)n2)CC1 | 22.4 µM (active)
CC(C)N1C[C@H](O)C[C@H]1c1nnc2n1CCN(C(=O)c1ccccn1)CC2 | inactive
O=C(Cn1nc2c(cc1=O)CCCC2)Nc1nc(-c2ccc3c(c2)OCCCO3)cs1 | inactive
CCNC(=O)C1(CCO)CCN(c2ncccn2)C1 (stereo not drawn) | inactive
Cc1cccc(-c2cnc3n[nH]c(-c4ccc5c(c4)OCO5)c3n2)c1 | 70.8 µM (active)
CC(=O)Nc1ccc2c(c1)nc1n2[C@@H](CNCc2ccncc2F)COC1 | inactive
O=C(c1ccc(Cl)cc1Cl)N1CCC(c2nnc3n2C(C(=O)N2CCN(c4ncccn4)CC2)CC3)CC1 (stereo not drawn) | inactive
COc1ccc(-c2cc(N3CCCC(NC(=O)c4ccsc4)C3)n[nH]2)cc1 (stereo not drawn) | 35.5 µM (active)
NCc1ccc(-c2cncnc2)cc1 | inactive
COc1ccccc1CNC(=O)c1nn(CC2CC2)c2c1CNCC2 | inactive
Cc1cccc2c(C3CCN(S(=O)(=O)c4cc(Cl)cc(Cl)c4)CC3)c[nH]c12 | 25.1 µM (active)
CN1C(=O)[C@H]2CN(Cc3ccccc3Cl)C[C@H]2C1=O | inactive
O=C(C1CCc2nnc(C3CCN([S+](=O)([O-])c4ccccc4)CC3)n21)N1CCOCC1 (stereo not drawn) | inactive
COCCCn1c(=O)c(C(=O)N2CCN(C(=O)c3ccccc3)CC2)nc2cccnc21 | inactive
CN(Cc1cccc2ccccc12)C1CCc2ccccc21 (stereo not drawn) | inactive
O=C(C1CCCCC1)N1CC2(Cc3ccccc3NC2=O)C1 | inactive
O=C(O)C[C@@H]1CCN(S(=O)(=O)c2ccccc2)C[C@@H]1CC1=NCCc2cc(F)ccc21 | inactive
O=C(NCCN[S+](=O)([O-])c1cccs1)c1ccc(-c2cccc(C(F)(F)F)c2)cc1 | 44.7 µM (active)
COC[C@@H]1CN(C(=O)Cn2cc(C)cn2)C[C@H]1c1ccccn1 | inactive
CC(=O)N[C@@H]1[C@@H](NC(=O)Cc2cccs2)[C@H]2CCO[C@H]21 | inactive
Cc1ncsc1C1N(C2CCN(C(=O)C3CC3)CC2)C(=O)C12CCCC2 (stereo not drawn) | inactive
COc1ccc(-c2ccnc(N[C@H]3CO[C@H]4[C@@H]3OC[C@H]4OC(=O)Nc3cccc4ccccc34)n2)cc1 | 39.8 µM (active)
CN1CC2(CCN(C(=O)c3ccncc3)CC2)CC1C(=O)N1CCOCC1 (stereo not drawn) | inactive

Structure (SMILES) | Potency
CCNC(=O)[C@@H]1CCCN1[C@@H](C(=O)NC)c1ccccc1OC | inactive
O=C1NC2(Cc3ccccc31)CN(Cc1cscn1)C2 | inactive
c1ccc2c(c1)CNC1(CCN(Cc3cccc4ccccc34)CC1)CO2 | 79.4 µM (active)
CN(C)C(C(=O)N1CCC(N2CCSCC2)CC1)c1cccc(F)c1 (stereo not drawn) | inactive
COc1ccc(CCC(=O)N2CCCC(c3nc(-c4cccnc4)no3)CCNC(=O)CC2)cc1 (stereo not drawn) | inactive
CCN(CC)C(=O)C(NC(=O)c1ccc(OC)cc1)C1CCN(C(=O)c2ccc(F)cc2)CC1 (stereo not drawn) | inactive
COCC(=O)N1CCCN(Cc2ccncc2)C(c2ccccc2)CC(=O)NCC1 (stereo not drawn) | inactive
CC1(C)[C@H](Cc2cc(CCO)on2)C[C@@H]1NCC1CC1 | inactive
O=C(NCCCc1ccccc1)C1CCCN1c1nccc(Nc2ccccc2F)n1 (stereo not drawn) | 44.7 µM (active)
O=C(NCCc1ccccc1)c1ccc2oc(-c3cccnc3)nc2c1 | inactive
COc1cccc(CNC(=O)Cn2ccn3nc(-c4ccc(F)cc4)c(CO)c3c2=O)c1 | inactive
CCOCC(=O)N1CC(c2nc(CCOc3cccc(C)c3)no2)C1 | inactive
CNC(=O)[C@@H]1CN(Cc2cccc(OC)c2)C[C@H]1CO | inactive
CC1(COCC2CC2)COc2ccc(C(=O)NCc3cccnc3)cc2N1 (stereo not drawn) | inactive
COc1ccc(CN2CCC3(COc4ncccc4[S+](=O)([O-])N3)C2)cc1 (stereo not drawn) | inactive
CCS(=O)(=O)N1CC(F)(F)C[C@H]1c1nc(C2CC2)no1 | inactive
Cc1ccc(-c2cccc(CN3CCCC3C(=O)NCC(F)(F)F)c2)cc1Cl (stereo not drawn) | 31.6 µM (active)
Cn1ncc2c(C(=O)Nc3cccc(C(F)(F)F)c3)cc(-c3cccc(C(F)(F)F)c3)nc21 | inactive
Cc1ccccc1C(=O)N1CCN(c2nccc(Nc3ccccc3Cl)n2)CC1 | 35.5 µM (active)
CN1Cc2ncnc(NCc3cccs3)c2CN(c2ccccc2)C1=O | inactive
COc1ccc(-n2nc(-c3ccccc3)n(CC(=O)N(C)CC(C)C)c2=O)cc1 | inactive
COc1ccccc1-c1nnc2ccc(C(=O)NC3CC3)cn12 | inactive
CN1CCN([C@@H]2[C@H](O)[C@H](CO)O[C@@H]2CNS(=O)(=O)c2ccccc2)CC1 | inactive
